Data on nine molecules can be found in PubChem BioAssay (NCATS).

Experiment [1] is described as follows: AP1 Signaling Pathway (AID 357; active = well fitted curve in either direction with a large enough effect, not every such curve was filed as active;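 also: ME-180 reporter cells stimulated with EGF at its EC50 level; % is scaled to controls: 0 for no effect and ±100 for the full control effect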). The note with it: ME-180 (cervical carcinoma) AP-1-bla reporter, EGF-induced, beta-lactamase ratio, 5 h; at 7.69 µM (top of the series) unless noted. A digest of the protocol:
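AP-1-bla ME-180 cells, Opti-MEM + 0.5% dialyzed FBS, plated overnight 37 °C. Cpd titration + EC50 EGF, 5 h 37 °C. CCF4 2.5 h RT; ex 405, em 460/530 ratio → %activity, AC50.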

Experiment [2] is described as follows: NFAT Signaling Pathway (AID 444; active = well fitted curve in either direction with a large enough effect, not every such curve was filed as active;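 also: carbachol stimulus at about its EC50 of 1 µM final; % is scaled to controls: 0 for no effect and ±100 for the full control effect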). As to conditions: Jurkat NFAT-bla M1, carbachol, beta-lactamase ratio, 5 h; at 7.69 µM (top of the series) unless noted. A digest of the protocol:
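Jurkat cells carrying an NFAT-driven β-lactamase reporter and co-transfected muscarinic M1 receptor were treated with compound plus carbachol (1 uM final, an EC50 level) for 5 h at 37 °C. CCF4 loading followed for 1 h at RT; 460/530 nm ratio gave %activity.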

A short description of experiment [3]: Stat Signaling Pathway (AID 446; active = well fitted curve in either direction with a large enough effect, not every such curve was filed as active;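 also: ME-180 cervical cancer cells given 40 pM IL-6 alongside compound; SIE-controlled beta-lactamase reporter measured as 460/530 nm FRET emission ratio; % is scaled to controls: 0 for no effect and ±100 for the full control effect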). The method in brief: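 FRET read-out (405 nm excitation, 460/530 nm emission) of a beta-lactamase reporter under a STAT-inducible element in ME-180 cervical carcinoma cells. Cells with compound receive 40 pM IL-6 for 5 h. Values are normalised to AC90 stimulation and AC90 JAK-inhibitor controls.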
In experiment [4] the target is Glucocorticoid receptor (Homo sapiens) (UniProt P04150). In words: GR-GFP Redistribution (AID 450;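 active = compounds whose dose series gives a full or clear partial fitted curve of increased nuclear translocation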; also: potency is read from the fitted curve at half-maximal effect). As to conditions: U2OS GR-GFP nuclear translocation, laser cytometry, 2 h.
Experiment [5] has as its target Rap guanine nucleotide exchange factor 3 (Homo sapiens) (UniProt O95398). The experiment can be described thus: Confirmatory qHTS for antagonist of cAMP-regulated guanine nucleotide exchange factor 3 (EPAC1) (AID 1645880). Also: nearly all actives have a fitted effect of over 55% in size. Also: potency is read from the fitted curve at half-maximal effect.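 As to activity, negative = inhibition: plate controls were DMSO only for no effect and full effect of the ATA control for full effect.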 As to conditions: EPAC1 Rap1B-BODIPY-GDP exchange, fluorescence; activity, negative = inhibition: at 115 µM (top of the series). A digest of the protocol: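 Released BODIPY-GDP fluoresces less than Rap1-bound BODIPY-GDP; the signal is followed at 480/540 nm at 5-min intervals over 30 min, after 5 min at room temperature. Reactions contain 100 nM EPAC1, 250 nM RAP1B-BODIPY-GDP and 50 uM GDP; results are normalized to ATA and DMSO.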
On the technique in general: qHTS replaces the single test concentration by a dilution series.

Experiment [6] has the same target. In words: Confirmatory qHTS for agonist of cAMP-regulated guanine nucleotide exchange factor 3 (EPAC1) (AID 1645881). Also: nearly all actives have a fitted effect of over 75% in size. Also: potency is read from the fitted curve at half-maximal effect.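 As to activation: EPAC1 catalysed release of BODIPY-GDP from Rap1B seen as fluorescence loss; 100% = effect of cAMP agonist control.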
Experiment [7] has as its target Rap guanine nucleotide exchange factor 4 (Homo sapiens) (UniProt Q8WZA2). The experiment can be described thus: Confirmatory qHTS for agonist of cAMP-regulated guanine nucleotide exchange factor 4 (EPAC2) (AID 1645884).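 Also: nucleotide exchange releases bodipy-GDP from Rap1 and this lowers its fluorescence; nearly all actives have a fitted effect of over 65% in size.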 Also: potency is read from the fitted curve at half-maximal effect.
The target is the same in experiment [8]. In words: Confirmatory qHTS for antagonist of cAMP-regulated guanine nucleotide exchange factor 4 (EPAC2) (AID 1645885). Also: nearly all actives have a fitted effect of over 25% in size. Also: potency is read from the fitted curve at half-maximal effect.
Experiment [9] deals with Rap guanine nucleotide exchange factor 3 (Homo sapiens) (UniProt O95398). In words: Counterscreen qHTS for antagonist of cAMP-regulated guanine nucleotide exchange factor 3 (EPAC1) (AID 1645888). Also: % of control where 0% means no effect. The method in brief: (§1)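 Measured: fluorescence of BODIPY-GDP bound to Rap1B, which falls as exchange proceeds. Conditions include 50 uM competing GDP, 5 and 30 min reads, and a later cAMP challenge for antagonist detection.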
In general terms: The purpose of a counterscreen is to sort out artefacts and off-target activity.

For experiment [10], the target named is Tumor susceptibility gene 101 protein (Homo sapiens) (UniProt Q99816). The experiment can be described thus: qHTS Assay for Iinhibitors of HIV-1 Budding by Blocking the Interaction of PTAP/TSG101: Hit Validation (AID 651600). Also: % is scaled to controls: 0 for no effect and ±100 for the full control effect; nearly all actives have a fitted effect of over 70% in size. A digest of the protocol:
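Measuring PTAP–Tsg101 interaction by FP: protein at 10 uM and fluorescent peptide at 50 nM (final), buffer 10 mM HEPES pH 7.5 with 0.15 M NaCl, 3 mM EDTA, 0.1 mM TCEP, 0.01% Tween 20; 20 min incubation, r.t.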

Experiment [11] concerns the target Rap guanine nucleotide exchange factor 3 (Homo sapiens) (UniProt O95398). The experiment can be described thus: Counterscreen qHTS for agonist of cAMP-regulated guanine nucleotide exchange factor 3 (EPAC1) (AID 1645889). Also: % of control where 0% means no effect; nearly all actives have a fitted effect of over 40% in size. The method in brief:
as §1

The target of experiment [12] is DNA polymerase iota (Homo sapiens) (UniProt Q9UNA4). In words: qHTS for Inhibitors of Polymerase Iota: Confirmatory Assay for Cherry-picked Compounds (AID 720496). Also: potency is read from the fitted curve at half-maximal effect. As to conditions: Pol iota primer extension, TAMRA/BHQ fluorescence. The method in brief: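 Extension of a quenched TAMRA-reporter/BHQ-2-template DNA substrate (50 nM) by 10 nM Pol iota after 15 min compound preincubation. Strand-displacement fluorescence (525/598 nm) was read kinetically at 0 and 10 min. Buffer-only wells served as negative control.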

The target in experiment [13] is DNA polymerase kappa (Homo sapiens) (UniProt Q9UBT6). The experiment can be described thus: qHTS for Inhibitors of Polymerase Kappa: Confirmatory Assay for Cherry-picked Compounds (AID 720501). Also: potency is read from the fitted curve at half-maximal effect. As to conditions: purified Pol-kappa, fluorescent strand-displacement substrate. A digest of the protocol: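 Human Pol-kappa, dispensed at 10 nM, was preincubated with compounds for 15 min at room temperature. Reactions were started with primer/template substrate (50 nM final) carrying a TAMRA reporter strand and BHQ-2-quenched template, and fluorescence (ex 525/em 598 nm) was read at 0 and 10 min.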

Experiment [14] is described as follows: qHTS for Inhibitors of the vitamin D receptor (VDR): Hit Validation using a Texas Red Assay (AID 602201). Also: % is scaled to controls: 0 for no effect and ±100 for the full control effect. A digest of the protocol:
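Fluorescence polarization (Ex 595/Em 615 nm) of Texas Red (7 nM) with 1.5 uM VDR-LBD and LG19078 (final concentrations). Compounds were incubated for 2 hours at room temperature.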

Values without a mark were called inactive. Results filed as inconclusive are left out. Some of the results follow. The source made the active and inactive calls. Unless noted, calls follow the shape of the dose curve; as a rule, active = well fitted curve in the direction sought with a large enough effect; inconclusive = small, poorly fitted or top-dose-only effect, or another doubt; inactive = no such curve, though single readings can be large; an effect the other way counts as inactive or inconclusive. A value given as a limit tells only on which side of the number the result lay.

Chain of Rap guanine nucleotide exchange factor 3 (Homo sapiens) (O95398 whole entry, looked up): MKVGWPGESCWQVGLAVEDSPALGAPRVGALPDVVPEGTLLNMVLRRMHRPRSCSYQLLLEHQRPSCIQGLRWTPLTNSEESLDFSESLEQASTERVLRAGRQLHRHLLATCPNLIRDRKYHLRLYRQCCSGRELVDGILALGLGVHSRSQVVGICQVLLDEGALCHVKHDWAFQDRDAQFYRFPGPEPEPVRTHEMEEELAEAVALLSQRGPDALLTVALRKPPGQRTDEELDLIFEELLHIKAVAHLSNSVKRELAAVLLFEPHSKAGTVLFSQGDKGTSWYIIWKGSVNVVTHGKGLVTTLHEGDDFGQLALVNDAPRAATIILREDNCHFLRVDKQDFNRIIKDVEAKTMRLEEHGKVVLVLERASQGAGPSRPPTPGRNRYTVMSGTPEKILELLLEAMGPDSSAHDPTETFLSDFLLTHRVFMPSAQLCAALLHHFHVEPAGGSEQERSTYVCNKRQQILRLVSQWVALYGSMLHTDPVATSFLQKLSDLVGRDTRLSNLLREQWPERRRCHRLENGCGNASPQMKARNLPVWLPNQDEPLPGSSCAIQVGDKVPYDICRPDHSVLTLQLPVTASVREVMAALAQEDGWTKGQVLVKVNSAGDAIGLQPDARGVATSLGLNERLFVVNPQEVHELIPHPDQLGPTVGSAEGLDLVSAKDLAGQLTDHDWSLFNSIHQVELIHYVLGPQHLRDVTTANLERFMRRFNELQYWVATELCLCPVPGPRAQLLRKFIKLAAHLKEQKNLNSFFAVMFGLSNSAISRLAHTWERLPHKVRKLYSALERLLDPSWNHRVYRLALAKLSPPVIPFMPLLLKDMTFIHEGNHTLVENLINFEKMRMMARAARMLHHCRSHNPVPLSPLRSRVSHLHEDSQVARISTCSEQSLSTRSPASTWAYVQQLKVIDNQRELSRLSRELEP
Chain of Tumor susceptibility gene 101 protein (Homo sapiens) (Q99816 whole entry, looked up): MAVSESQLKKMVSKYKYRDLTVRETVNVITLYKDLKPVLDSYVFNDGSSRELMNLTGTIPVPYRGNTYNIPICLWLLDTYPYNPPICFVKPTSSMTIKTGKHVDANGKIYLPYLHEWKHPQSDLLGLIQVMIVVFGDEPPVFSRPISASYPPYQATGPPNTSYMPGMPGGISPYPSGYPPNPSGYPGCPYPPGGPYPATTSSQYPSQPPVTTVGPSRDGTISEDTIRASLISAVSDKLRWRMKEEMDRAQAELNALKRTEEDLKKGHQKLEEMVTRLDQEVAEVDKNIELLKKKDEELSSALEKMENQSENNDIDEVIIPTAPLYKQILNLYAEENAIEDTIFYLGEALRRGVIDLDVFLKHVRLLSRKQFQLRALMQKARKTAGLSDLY
Chain of Rap guanine nucleotide exchange factor 4 (Homo sapiens) (Q8WZA2 whole entry, looked up): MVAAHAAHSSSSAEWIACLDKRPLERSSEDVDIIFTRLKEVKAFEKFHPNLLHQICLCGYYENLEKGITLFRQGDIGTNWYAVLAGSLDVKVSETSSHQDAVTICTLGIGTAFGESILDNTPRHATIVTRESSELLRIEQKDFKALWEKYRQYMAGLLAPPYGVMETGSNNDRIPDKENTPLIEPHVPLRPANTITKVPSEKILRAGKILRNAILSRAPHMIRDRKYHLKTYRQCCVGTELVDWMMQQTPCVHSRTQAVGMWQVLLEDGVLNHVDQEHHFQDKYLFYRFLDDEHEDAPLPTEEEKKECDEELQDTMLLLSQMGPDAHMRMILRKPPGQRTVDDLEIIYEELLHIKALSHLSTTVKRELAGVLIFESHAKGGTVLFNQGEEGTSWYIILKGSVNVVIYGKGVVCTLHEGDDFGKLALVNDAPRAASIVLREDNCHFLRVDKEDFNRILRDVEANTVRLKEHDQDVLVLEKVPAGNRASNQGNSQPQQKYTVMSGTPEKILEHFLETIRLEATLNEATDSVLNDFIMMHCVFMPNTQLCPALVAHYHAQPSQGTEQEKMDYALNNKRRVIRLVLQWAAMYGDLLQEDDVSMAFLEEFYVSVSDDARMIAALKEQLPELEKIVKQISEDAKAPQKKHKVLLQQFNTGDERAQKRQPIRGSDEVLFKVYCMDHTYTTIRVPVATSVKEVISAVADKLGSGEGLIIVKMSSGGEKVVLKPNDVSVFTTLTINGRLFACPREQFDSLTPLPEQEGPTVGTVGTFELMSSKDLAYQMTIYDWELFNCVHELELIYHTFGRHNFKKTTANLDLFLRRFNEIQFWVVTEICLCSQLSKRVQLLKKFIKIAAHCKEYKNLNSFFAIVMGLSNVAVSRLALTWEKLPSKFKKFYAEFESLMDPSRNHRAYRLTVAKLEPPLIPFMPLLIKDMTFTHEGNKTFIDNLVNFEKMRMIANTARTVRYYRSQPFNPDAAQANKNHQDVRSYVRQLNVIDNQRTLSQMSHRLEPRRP
Chain of DNA polymerase kappa (Homo sapiens) (Q9UBT6 whole entry, looked up): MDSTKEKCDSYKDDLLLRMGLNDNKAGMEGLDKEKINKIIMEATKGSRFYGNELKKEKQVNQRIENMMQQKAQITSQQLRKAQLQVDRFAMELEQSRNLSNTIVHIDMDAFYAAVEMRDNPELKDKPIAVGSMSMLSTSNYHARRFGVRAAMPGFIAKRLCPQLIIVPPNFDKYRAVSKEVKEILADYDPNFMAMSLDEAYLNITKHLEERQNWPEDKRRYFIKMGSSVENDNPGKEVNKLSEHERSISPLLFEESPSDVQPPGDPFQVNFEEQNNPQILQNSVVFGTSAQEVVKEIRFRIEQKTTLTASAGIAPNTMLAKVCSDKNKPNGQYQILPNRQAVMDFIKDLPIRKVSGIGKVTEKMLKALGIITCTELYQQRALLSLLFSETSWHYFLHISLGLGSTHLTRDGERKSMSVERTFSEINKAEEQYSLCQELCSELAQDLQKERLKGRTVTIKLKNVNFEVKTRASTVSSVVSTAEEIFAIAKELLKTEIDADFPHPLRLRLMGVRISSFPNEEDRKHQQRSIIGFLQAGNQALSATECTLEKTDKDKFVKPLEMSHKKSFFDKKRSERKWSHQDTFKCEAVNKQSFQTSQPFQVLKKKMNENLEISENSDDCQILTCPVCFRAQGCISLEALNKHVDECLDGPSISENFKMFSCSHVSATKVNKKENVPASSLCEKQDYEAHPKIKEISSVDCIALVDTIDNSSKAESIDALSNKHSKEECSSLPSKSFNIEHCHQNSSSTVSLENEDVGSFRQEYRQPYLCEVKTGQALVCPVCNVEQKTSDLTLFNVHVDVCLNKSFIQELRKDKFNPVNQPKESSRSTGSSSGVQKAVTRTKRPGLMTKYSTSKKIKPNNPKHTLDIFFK
Chain of DNA polymerase iota (Homo sapiens) (Q9UNA4 whole entry, looked up): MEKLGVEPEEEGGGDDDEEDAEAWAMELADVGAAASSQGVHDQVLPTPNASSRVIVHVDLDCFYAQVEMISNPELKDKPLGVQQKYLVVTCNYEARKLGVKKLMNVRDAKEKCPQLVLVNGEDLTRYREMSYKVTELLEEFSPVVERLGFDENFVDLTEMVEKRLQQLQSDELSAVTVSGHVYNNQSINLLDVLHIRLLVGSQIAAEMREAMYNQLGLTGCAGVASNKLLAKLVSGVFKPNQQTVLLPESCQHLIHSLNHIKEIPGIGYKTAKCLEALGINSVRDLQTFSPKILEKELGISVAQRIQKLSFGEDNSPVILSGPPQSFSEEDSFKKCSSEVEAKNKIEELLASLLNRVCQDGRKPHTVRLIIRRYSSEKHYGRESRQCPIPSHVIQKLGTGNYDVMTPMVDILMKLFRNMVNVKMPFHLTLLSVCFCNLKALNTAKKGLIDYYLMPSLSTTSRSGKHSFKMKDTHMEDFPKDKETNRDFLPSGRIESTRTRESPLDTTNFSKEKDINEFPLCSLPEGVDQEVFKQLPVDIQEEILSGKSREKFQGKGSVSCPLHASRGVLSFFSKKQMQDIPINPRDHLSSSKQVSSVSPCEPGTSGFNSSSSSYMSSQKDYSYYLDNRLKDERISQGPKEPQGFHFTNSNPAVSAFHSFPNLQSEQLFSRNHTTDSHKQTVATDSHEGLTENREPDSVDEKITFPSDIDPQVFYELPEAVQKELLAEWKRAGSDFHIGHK
Chain of Glucocorticoid receptor (Homo sapiens) (P04150 whole entry, looked up): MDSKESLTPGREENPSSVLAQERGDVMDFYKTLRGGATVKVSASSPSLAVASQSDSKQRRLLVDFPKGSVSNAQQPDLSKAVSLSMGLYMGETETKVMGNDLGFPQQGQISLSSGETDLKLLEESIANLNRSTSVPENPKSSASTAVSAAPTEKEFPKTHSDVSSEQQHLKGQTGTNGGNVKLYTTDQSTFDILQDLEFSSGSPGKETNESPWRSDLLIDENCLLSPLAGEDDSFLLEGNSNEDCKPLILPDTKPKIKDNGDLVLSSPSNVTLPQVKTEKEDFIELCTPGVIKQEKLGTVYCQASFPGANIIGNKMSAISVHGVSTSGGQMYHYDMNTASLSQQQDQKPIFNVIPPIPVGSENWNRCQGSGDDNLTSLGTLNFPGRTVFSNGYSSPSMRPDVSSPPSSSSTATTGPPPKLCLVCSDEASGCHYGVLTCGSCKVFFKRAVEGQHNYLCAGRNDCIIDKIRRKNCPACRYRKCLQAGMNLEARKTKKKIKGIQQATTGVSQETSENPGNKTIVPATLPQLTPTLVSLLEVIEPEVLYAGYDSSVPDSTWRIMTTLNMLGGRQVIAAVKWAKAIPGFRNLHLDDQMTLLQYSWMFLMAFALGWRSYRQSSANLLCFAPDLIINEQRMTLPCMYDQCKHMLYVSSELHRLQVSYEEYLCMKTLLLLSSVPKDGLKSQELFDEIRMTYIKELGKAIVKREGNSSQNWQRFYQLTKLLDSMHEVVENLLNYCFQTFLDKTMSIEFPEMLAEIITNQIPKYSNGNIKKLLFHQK

As for `CC1=C(C#N)C(=O)OC(C)(C)C1`, the activity change, negative = inhibition in [1] is 8.14% [at 17.2 µM]; in [2] it was -4.86% [at 17.2 µM]. In addition, the result in experiment [3] was inactive. For the same molecule, the Potency in [4] was greater than 20.6 µM; in experiment [8] it was 0.601 µM (active). The Potency entry in experiment [5], in [6], in experiment [7] and in [9] was “inactive” throughout.

Regarding `CN(C)c1ccc(/C=C(\C#N)C(=O)Nc2nc3c(s2)CCN(Cc2ccccc2)C3)cc1`, the Potency entry in experiment [10], in [5], in [8] and in [9] was “inactive” each time. Besides, the Potency in experiment [6] and in experiment [7] was 100 µM (active) throughout.

Take `N#CC(C(=O)NCc1ccccc1)c1nc2ccccc2nc1N1CCCC1` (centres undefined): the Potency entry in experiment [10], in experiment [5], in experiment [9] and in experiment [11] was “inactive” in each case. The Potency was 100 µM (active) in [6], 89.1 µM (active) in [7] and 75.7 µM (active) in [8].

`COc1ccc(Br)cc1/C=N/Nc1ccc(S(=O)(=O)Nc2ccccc2C(=O)O)cc1[N+](=O)[O-]`: the values for the Potency in experiment [12], in [13] and in experiment [5] were 37.7 µM (active), 42.3 µM (active) and 25.1 µM (active), respectively. In addition, the Potency result in experiment [6] and in experiment [8] was “inactive” each time. The activation is 0.546% [at 17.1 µM, percent relative to cAMP agonist control] in experiment [7] and 19% [at 30.8 µM] in experiment [11]. The activity change, negative = inhibition in experiment [9] is -3.11% [at 30.8 µM].

Consider `Cc1ccc(C(=O)/C=C/c2cc(Br)cc(Br)c2O)o1`, for which the Potency result in [14], in experiment [6], in [7], in [8], in experiment [9] and in [11] was “inactive” throughout. Besides, the Potency in [5] is 26.9 µM (active).

In the case of `Cc1[nH]n(-c2ncc(-c3ccccc3)s2)c(=O)c1C(c1ccc(Cl)cc1)C(C#N)C#N` (centres undefined), the Potency entry in [14], in experiment [6] and in [8] was “inactive” in each case. In experiment [5], the Potency is 22.4 µM (active). Further, the activation in [7] was -0.2% [at 17.1 µM, percent relative to cAMP agonist control]; in experiment [11] it was 13% [at 30.8 µM]. The activity change, negative = inhibition in experiment [9] was -10.4% [at 30.8 µM].

As for `O=S(=O)(Nc1cc2nc3ccccc3nc2n1Cc1ccccc1)c1ccc(Cl)cc1`, the Potency entry in experiment [14], in [6], in experiment [7], in [9] and in experiment [11] was “inactive” each time. In addition, the Potency in experiment [5] was 9.53 µM (active); in experiment [8], 37.9 µM (active).

`CCOC(=O)COc1ccc(Br)cc1/C=C/c1[nH]c(=O)[nH]c(=O)c1[N+](=O)[O-]`: the Potency result in experiment [14], in experiment [6], in experiment [7], in [8] and in [9] was “inactive” in each case. Besides, the Potency in experiment [5] was 7.57 µM (active).

Consider `c1ccc(-c2cn3nc(-c4ccccc4)c(-c4ccccc4)nc3n2)cc1`, for which the Potency result in experiment [10], in experiment [5], in [6] and in [8] was “inactive” each time. For the same molecule, the activation is 8.73% [at 17.1 µM, percent relative to cAMP agonist control] in [7] and 16.7% [at 30.8 µM] in [11]. Moreover, the activity change, negative = inhibition in [9] was 14.3% [at 30.8 µM].
